A selection: hits, their analogues and other compounds. The true share with any hit is near 2.7%.
SENP8 block-1: inhibitors of human SENP8 protease; recombinant SENP8, Nedd8 substrate fluorescence; Q96LD8; AID 602440; 360,000 tested, 0.64% active; inhibition, % at 20 µM; in the data active means inhibition mostly above about 40%, no sharp cut-off; inactive means mostly below about 27%
Target sequence (Q96LD8 whole entry, looked up): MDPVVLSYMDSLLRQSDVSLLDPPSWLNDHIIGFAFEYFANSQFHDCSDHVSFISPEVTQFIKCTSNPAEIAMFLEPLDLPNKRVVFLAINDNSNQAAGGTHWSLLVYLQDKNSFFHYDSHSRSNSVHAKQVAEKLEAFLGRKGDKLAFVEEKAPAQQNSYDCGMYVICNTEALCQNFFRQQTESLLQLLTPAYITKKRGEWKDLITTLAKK
SENP7 block: SENP7 protease inhibition; Q9BQF6; recombinant SENP7, Z-RLRGG-aminoluciferin luminescence, 40 min; inhibition, % at 5 µM; 330,000 tested, 1.5% active; AID 434973;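 active means inhibition above about 50% at the single test dose, limit read from the data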;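 further: plate controls were DMSO with enzyme for no effect and no enzyme buffer wells for full effect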
HSP90 refold inh: HSP90 refolding inhibition in rabbit reticulocyte lysate; luciferase refolding luminescence, 3 h; inhibition, % at 5.6 µM; 290,000 tested, 0.91% active; AID 1789;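 active means inhibition above the screen-wide mean plus 3 SD, computed separately per campaign, cut at about 16% in these data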;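 further: 0% = DMSO wells and 100% = 60 µM geldanamycin wells; inhibitors lower the luminescence because luciferase stays unfolded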
SENP6 block: SENP6 protease inhibition; Q9GZR1; Recombinant SENP6 catalytic domain, aminoluciferin luminescence; inhibition, % at 10 µM; 330,000 tested, 1.8% active; AID 2599;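 active means inhibition above about 50% at the single tested dose, limit read from the data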;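 further: plate controls were DMSO wells with enzyme for no effect and DMSO wells lacking enzyme for full effect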
SENP8 block-2: inhibitors of human SENP8 protease | Q96LD8 | AID 2540 | inhibition, % at 10 µM | purified SENP8, Z-RLRGG-aminoluciferin cleavage, luminescence | 330,000 tested, 1.2% active; in the data active means inhibition above about 50%
HSP90 inh confirm: confirmation of HSP90 inhibitors; shares compounds with HSP90 refold inh; rabbit reticulocyte lysate, luciferase refolding luminescence, 3 h; inhibition, % at 5.9 µM; 2,300 tested, 64% active; in the data active means inhibition above about 18%;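 further: 0% = vehicle wells and 100% = reference inhibitor wells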
FLuc counter: blocks native firefly luciferase in HSP90 counter-screen. shares compounds with HSP90 refold inh. purified native firefly luciferase, luminescence. inhibition, % at 5.9 µM. 2,300 tested, 48% active. AID 1847;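 active means inhibition above the mean inhibition of all tested sample wells plus 3 SD, cut at about 10% in these data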;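 further: 0% = DMSO with luciferase and 100% = wells lacking luciferase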
SENP8 confirm: human SENP8 inhibition, confirmed; shares compounds with SENP7 block; AID 488912; 6,200 tested, 40% active; inhibition, % at 12.5 µM; Recombinant SENP8, Z-RLRGG-aminoluciferin luminescence, 60 min;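 active means mean inhibition across replicates above about 50%, limit read from the data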
SENP6 conf: confirmation of human SENP6 protease inhibitors; shares compounds with SENP7 block; recombinant SENP6, Z-RLRGG-aminoluciferin luminescence; inhibition, % at 12.5 µM; 6,200 tested, 58% active
SENP7 confirm: human SENP7 inhibition, confirmed; shares compounds with SENP7 block; recombinant SENP7, Z-RLRGG-aminoluciferin luminescence, 40 min; inhibition, % at 12.5 µM; 6,200 tested, 69% active; AID 488917
Casp3 SENP sel: selectivity test for SENP inhibitors: human caspase-3 inhibition | shares compounds with SENP7 block | purified caspase-3, Z-DEVD-aminoluciferin luminescence, 60 min | inhibition, % at 12.5 µM | 6,200 tested, 60% active | AID 488918;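 active means mean inhibition above about 50%, limit read from the data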;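 further: plate controls were enzyme with DMSO for no effect and wells without caspase-3 for full effect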
Target sequence (P42574 28-227 limits assumed): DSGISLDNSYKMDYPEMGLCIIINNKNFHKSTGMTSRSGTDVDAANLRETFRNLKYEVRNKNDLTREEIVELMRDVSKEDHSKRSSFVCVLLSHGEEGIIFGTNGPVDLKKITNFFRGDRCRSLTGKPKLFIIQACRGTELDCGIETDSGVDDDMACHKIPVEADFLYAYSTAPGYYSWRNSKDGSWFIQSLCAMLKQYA
SENP luc ctr: luminescence interference (SENP counter-screen) | shares compounds with SENP7 block | Pre-incubated SENP8/Z-RLRGG-aminoluciferin, luciferase luminescence interference | inhibition, % at 12.5 µM | 6,200 tested, 39% active;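 active means mean inhibition above about 50% when retested at one dose, limit read from the data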;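 further: plate controls were DMSO wells with completed reaction for no effect and substrate without enzyme for full effect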
* = called active by the depositor; . = no result given.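 How the source made its calls, unless noted: active means mean inhibition above about 50% in the one-dose retest (limit read from the data); inactive means the rest.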

SMILES | SENP8 block-1 | SENP7 block | HSP90 refold inh | SENP6 block | SENP8 block-2 | HSP90 inh confirm | FLuc counter | SENP8 confirm | SENP6 conf | SENP7 confirm | Casp3 SENP sel | SENP luc ctr
CC(C)(C)c1ccc(C(=O)NCCOc2ccccc2)cc1 | 5 | 54* | 49* | 57* | 38 | 70* | 65* | -5 | 36 | 80* | . | -1
Cc1cccc2nc(-c3ccccc3)nc(N3CCC(O)(c4ccc(Cl)cc4)CC3)c12 | -72 | 8 | 1 | 0 | -2 | . | . | . | . | . | . | .
Cc1oc(-c2ccc(Cl)cc2)cc1C(=O)O | 4 | 94* | 20* | 96* | 97* | 18* | 4 | 99* | 100* | 102* | 92* | 91*
[O-][n+]1ccccc1/C=C/c1ccccc1 | -252 | 12 | . | -21 | -2 | . | . | . | . | . | . | .
C/C(=N\Nc1nncc2ccccc12)c1cccc(OC(F)F)c1 | 26 | 100* | 25* | 97* | 89* | 40* | 23* | 68* | 75* | 82* | 75* | 15
Cc1cc(N2CCOCC2)n2ncc(-c3ccccc3)c2n1 | -260 | 57* | 51* | 47 | 40 | 67* | 62* | 55* | 55* | 84* | 63* | 30
Cc1ccc(C)c(N=Nc2ccc(O)c3ncccc23)c1 | 34 | -1 | 2 | 4 | 0 | . | . | . | . | . | . | .
O=C(c1ccco1)c1n[nH]nc1-c1ccccc1 | 13 | -7 | -1 | -8 | -10 | . | . | . | . | . | . | .
COc1ccc(CCNC(=O)COc2ccc3c(C)cc(=O)oc3c2)cc1 | -98 | -12 | . | 18 | -9 | . | . | . | . | . | . | .
CCOC(=O)/C=C/C(=O)Nc1ccc(S(=O)(=O)N(C)c2ccccc2)cc1 | 4 | -5 | 5 | -9 | -2 | . | . | . | . | . | . | .
CC(=O)C(C)Oc1ccc2c3c(c(=O)oc2c1C)CCCC3 (stereo not drawn) | -162 | -3 | 1 | -15 | 1 | . | . | . | . | . | . | .
COCCn1c(C)cc(C(=O)COC(=O)c2n[nH]c3ccccc23)c1C | 21 | 86* | 44* | 71* | 82* | 66* | 69* | 94* | 94* | 100* | 92* | 87*
Clc1ccc2nc(-c3ccccc3)cn2c1 | -147 | 97* | 36* | 95* | 92* | 55* | 42* | 4 | 86* | 99* | 91* | 33
CCc1ccc(NC(=O)c2cnn3ccccc23)cc1 | -22 | 95* | 65* | 91* | 89* | 78* | 71* | 93* | 94* | 101* | 93* | 94*
CC(C)c1cc(C(N)=O)c(NC(=O)c2cccc(COc3ccc(Cl)cc3)c2)s1 | -224 | 15 | 49* | 84* | 39 | 71* | 69* | 98* | 95* | 99* | 48 | 91*
CC(=O)c1sc(N/N=C/c2cccc(O)c2)nc1C | -402 | 1 | 3 | 11 | 4 | . | . | . | . | . | . | .
Cc1[nH]n(-c2ccccc2)c(=O)c1N=Nc1cccc(C(=O)O)c1 | 49* | 0 | 23* | 56* | -9 | 66* | 78* | 30 | 22 | 59* | 5 | 28
S=C(Nc1cccc(Cl)c1)Nc1cccc2cnccc12 | -204 | . | 5 | . | . | . | . | . | . | . | . | .
CCOC(=O)CNC(=O)c1sc(NC(=O)c2ccccc2F)nc1C | -13 | 88* | 70* | 77* | 70* | 74* | 12* | -5 | 75* | 94* | 92* | 79*
COC(=O)c1cc(NC(=O)CSc2nnc(N)s2)ccc1Cl | -4 | -6 | -4 | -9 | -6 | . | . | . | . | . | . | .
O=C(CCCOc1ccccc1)N1CCCCC1 | 15 | 47 | 34* | 55* | 25 | 66* | 53* | 30 | 27 | 69* | 79* | 49
COc1ccc2c(C)cc(SCc3c(C)noc3C)nc2c1 | -9 | 2 | 0 | -4 | 1 | . | . | . | . | . | . | .
COc1cc(SC)ccc1C(=O)Nc1ccc(Br)cn1 | 4 | 90* | 33* | 90* | 82* | 87* | 83* | 53* | 76* | 80* | 77* | 50*
C/C(=N\NC(=O)c1ccccc1O)c1cccs1 | -36 | 61* | 23* | 1 | 18 | 40* | 44* | 50* | 45 | 78* | 85* | 58*
COc1ccc(NC(=O)c2ccccn2)cc1 | 0 | 91* | 35* | 94* | 81* | 64* | 47* | 85* | 86* | 98* | 95* | 85*
SMILES | SENP8 block-1 | SENP7 block | HSP90 refold inh | SENP6 block | SENP8 block-2 | HSP90 inh confirm | FLuc counter | SENP8 confirm | SENP6 conf | SENP7 confirm | Casp3 SENP sel | SENP luc ctr
CCOc1ncccc1C(=O)OCC(=O)Nc1ccc2c(c1)CCC2 | 3 | 1 | . | -2 | -20 | . | . | . | . | . | . | .
CS(=O)(=O)N1N=C(c2cccs2)CC1c1ccccc1 (stereo not drawn) | -1 | 2 | 2 | 19 | -1 | . | . | . | . | . | . | .
CC(O)CC(=O)O (stereo not drawn) | 33 | -3 | . | -2 | 2 | . | . | . | . | . | . | .
Cc1cc(/C=c2/sc3nc4ccccc4n3c2=O)c(C)n1-c1ccccn1 | -80 | 6 | 60* | 79* | 91* | 90* | 81* | 32 | 54* | 29 | 64* | 2
Cc1ncc(C[n+]2csc(CCOC(=O)CC3C4CC5CC(C4)CC3C5)c2C)c(N)n1 (stereo not drawn) | 16 | -11 | -1 | -13 | -3 | . | . | . | . | . | . | .
O=C(Nc1ccc2ccccc2c1)c1ccc(Cl)cc1 | 9 | 51* | 23* | 41 | -2 | 37* | 17* | -8 | 15 | 33 | 67* | 13
O=C1CCC(=O)N1c1ccc(-c2nc3ccccc3s2)cc1 | -45 | 94* | 46* | 89* | 70* | 74* | 66* | 42 | 62* | 83* | 72* | 26
O=C(Nc1cc(Cl)ccc1N1CCOCC1)c1ccc2c(c1)OCCO2 | 0 | -9 | 2 | -30 | -4 | . | . | . | . | . | . | .
